Measurements published in PubChem BioAssay (NCATS).
Inconclusive results are not listed. Active and inactive are the calls of the source. Calls follow the shape of the dose curve; as a rule, active = well fitted curve in the direction sought with a large enough effect; inconclusive = small, poorly fitted or top-dose-only effect, or another doubt; inactive = no such curve, though single readings can be large; an effect the other way counts as inactive or inconclusive.

What was measured:
[1] = qHTS of pediatric cancer cell lines to identify multiple opportunities for drug repurposing: Primary screen for NB-EBc1 cells (AID 1347095)
Procedure, shortened: (§1)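 Cells seeded at 500-1,000 cells/well in growth media, rested 5 hours at 37 degrees C, 5% CO2, then dosed; MIPE compounds at 11-point (from 0.78 nM) and NPC at 8-point (from 0.59 nM) final concentrations. Viability by CellTiter-Glo luminescence after 48 hours.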

[2] = qHTS of pediatric cancer cell lines to identify multiple opportunities for drug repurposing: Primary screen for U-2 OS cells (AID 1347096); also: nearly all actives have a fitted effect of over 50% in size
Procedure, shortened: (§2)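 Cells (500-1,000/well) rested 5 h, then received compounds for 48 h; metabolically active cells were measured by CellTiter-Glo luminescence. Final concentrations spanned up to 46 µM (MIPE, 11-point) or 0.59 nM-46 µM (NPC, 8-point) in primary screens, 11-point in follow-ups.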

[3] = qHTS of pediatric cancer cell lines to identify multiple opportunities for drug repurposing: Primary screen for Saos-2 cells (AID 1347097); also: nearly all actives have a fitted effect of over 40% in size
Procedure, shortened: as §1

[4] = qHTS of pediatric cancer cell lines to identify multiple opportunities for drug repurposing: Primary screen for SK-N-SH cells (AID 1347098); also: nearly all actives have a fitted effect of over 65% in size
Procedure, shortened: as §2

[5] = qHTS of pediatric cancer cell lines to identify multiple opportunities for drug repurposing: Primary screen for NB1643 cells (AID 1347099); also: nearly all actives have a fitted effect of over 50% in size
Procedure, shortened: as §1

[6] = qHTS of pediatric cancer cell lines to identify multiple opportunities for drug repurposing: Primary screen for LAN-5 cells (AID 1347100)
Procedure, shortened: as §2

[7] = qHTS of pediatric cancer cell lines to identify multiple opportunities for drug repurposing: Primary screen for BT-12 cells (AID 1347101); also: nearly all actives have a fitted effect of over 25% in size
Procedure, shortened: as §2

[8] = qHTS of pediatric cancer cell lines to identify multiple opportunities for drug repurposing: Primary screen for Rh18 cells (AID 1347102); also: nearly all actives have a fitted effect of over 65% in size
Procedure, shortened: as §2

[9] = qHTS of pediatric cancer cell lines to identify multiple opportunities for drug repurposing: Primary screen for OHS-50 cells (AID 1347103); also: nearly all actives have a fitted effect of over 40% in size
Procedure, shortened: as §2

[10] = qHTS of pediatric cancer cell lines to identify multiple opportunities for drug repurposing: Primary screen for RD cells (AID 1347104); also: nearly all actives have a fitted effect of over 55% in size
Procedure, shortened: as §1
Potency is read from the fitted curve at half-maximal effect.

SMILES | Potency [1] | Potency [2] | Potency [3] | Potency [4] | Potency [5] | Potency [6] | Potency [7] | Potency [8] | Potency [9] | Potency [10]
CC1(C)OC2=C(C(=O)c3ccccc3C2=O)[C@H](NCc2ccccc2)[C@H]1O | 2.35 µM (active) | 9.35 µM (active) | 5.9 µM (active) | 4.82 µM (active) | 4.18 µM (active) | 5.26 µM (active) | 13.7 µM (active) | 7.43 µM (active) | 4.32 µM (active) | 10.5 µM (active)
COC(=O)[C@]12CCC(C)(C)C[C@@H]1[C@@H]1C(=O)C=C3[C@@]4(C)C=C(C#N)C(=O)C(C)(C)[C@@H]4CC[C@@]3(C)[C@]1(C)CC2 | 0.264 µM (active) | 0.935 µM (active) | 0.743 µM (active) | 1.92 µM (active) | 0.662 µM (active) | 0.833 µM (active) | 0.968 µM (active) | 0.935 µM (active) | 0.685 µM (active) | 0.526 µM (active)
CN(C)c1nc(Cc2ccc(NC(=O)c3ccc4ccccc4c3)cc2)nc(Cl)c1CC(=O)O | inactive | inactive | inactive | inactive | inactive | inactive | inactive | inactive | inactive | inactive
Cc1[nH]c2ccccc2c1CCNCc1ccc(C=CC(=O)NO)cc1 | 0.372 µM (active) | 0.469 µM (active) | 0.264 µM (active) | 0.271 µM (active) | 0.187 µM (active) | 0.105 µM (active) | 0.611 µM (active) | 0.0935 µM (active) | 0.153 µM (active) | 0.372 µM (active)
O=C(O)c1ccc2c(c1)nc(Nc1cccc(Cl)c1)c1ccncc12 | 2.35 µM (active) | 18.7 µM (active) | 4.69 µM (active) | 12.1 µM (active) | 2.64 µM (active) | 7.43 µM (active) | 19.3 µM (active) | 14.8 µM (active) | 3.06 µM (active) | 9.35 µM (active)
CCc1c2c(nc3ccc(O)cc13)-c1cc3c(c(=O)n1C2)COC(=O)[C@]3(O)CC | 0.001 µM (active) | inactive | 0.0187 µM (active) | 0.152 µM (active) | 0.0235 µM (active) | 0.001 µM (active) | 0.193 µM (active) | 0.105 µM (active) | 0.0086 µM (active) | 0.372 µM (active)
CC[C@@H]1C(=O)N(C)c2cnc(Nc3ccc(C(=O)NC4CCN(C)CC4)cc3OC)nc2N1C1CCCC1 | 0.148 µM (active) | 14.8 µM (active) | 0.0469 µM (active) | 2.41 µM (active) | 1.32 µM (active) | 0.0332 µM (active) | 0.172 µM (active) | 5.9 µM (active) | 0.0544 µM (active) | 0.059 µM (active)
CNC(=O)c1nn(C)c2c1C(C)(C)Cc1cnc(Nc3ccc(N4CCN(C)CC4)cc3)nc1-2 | 2.35 µM (active) | 5.9 µM (active) | 2.35 µM (active) | 1.71 µM (active) | 0.743 µM (active) | 0.662 µM (active) | 6.85 µM (active) | 3.32 µM (active) | 1.53 µM (active) | 3.72 µM (active)
COc1cccc2nc(-c3cccs3)nc(NN3C(=O)C=C(C)C3=O)c12 | 0.332 µM (active) | 1.87 µM (active) | 0.743 µM (active) | 0.271 µM (active) | 0.743 µM (active) | 0.0935 µM (active) | 2.73 µM (active) | 5.26 µM (active) | 1.72 µM (active) | 5.26 µM (active)
Clc1cccc(-c2nnnn2Cc2cccnc2)c1Cl | inactive | inactive | inactive | inactive | inactive | inactive | inactive | inactive | inactive | inactive
CC(C)(C)OC(=O)Nc1ccc(-c2cc(C(=O)NCCCCCCC(=O)NO)no2)cc1 | 1.18 µM (active) | 4.69 µM (active) | 2.35 µM (active) | 6.81 µM (active) | 1.18 µM (active) | 1.66 µM (active) | 17.2 µM (active) | 2.35 µM (active) | 4.32 µM (active) | 5.26 µM (active)
COCCn1c2c([n+](Cc3cnccn3)c1C)C(=O)c1ccccc1C2=O | 0.0935 µM (active) | 0.118 µM (active) | 0.0372 µM (active) | 0.482 µM (active) | 0.209 µM (active) | 0.0047 µM (active) | 0.0343 µM (active) | 0.0332 µM (active) | 0.0153 µM (active) | 0.0118 µM (active)
COc1cc2c(Oc3ccc(-c4cnc(Nc5ccc(F)cc5)n(C)c4=O)cc3F)ccnc2cc1OCCCN1CCOCC1 | 3.32 µM (active) | 14.8 µM (active) | 2.09 µM (active) | 15.2 µM (active) | 14.8 µM (active) | 1.18 µM (active) | 21.7 µM (active) | 2.64 µM (active) | 0.306 µM (active) | 9.35 µM (active)
Cc1ccc(C(=O)Nc2ccc(CN3CCN(C)CC3)c(C(F)(F)F)c2)cc1C#Cc1cnc2cccnn12 | 6.62 µM (active) | 5.9 µM (active) | 2.35 µM (active) | 6.07 µM (active) | 23.5 µM (active) | 11.8 µM (active) | 6.85 µM (active) | 2.09 µM (active) | 1.09 µM (active) | 3.32 µM (active)
